PAFAH1B3 inh = inhibitors of human PAFAH1B3; 0.28% of 340,000 active; inhibition, % at 3.39 µM; Q15102; recombinant PAFAH1B3, FP-rhodamine probe, fluorescence polarization; AID 492972;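 active = inhibition above the screen-wide average of all tested compounds plus 3 SD, cut at about 25% in these data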
pPAFAH inh = pPAFAH (human) enzyme inhibition; Q13093; recombinant pPAFAH, FP-rhodamine probe fluorescence polarization; inhibition, % at 3.39 µM; 1.5% of 330,000 active;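 active = inhibition above the mean inhibition across the screen plus 3 SD, cut at about 25% in these data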;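 also: inhibitors block binding of the rhodamine activity-based probe so polarization drops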
Target sequence (Q13093 whole entry, looked up): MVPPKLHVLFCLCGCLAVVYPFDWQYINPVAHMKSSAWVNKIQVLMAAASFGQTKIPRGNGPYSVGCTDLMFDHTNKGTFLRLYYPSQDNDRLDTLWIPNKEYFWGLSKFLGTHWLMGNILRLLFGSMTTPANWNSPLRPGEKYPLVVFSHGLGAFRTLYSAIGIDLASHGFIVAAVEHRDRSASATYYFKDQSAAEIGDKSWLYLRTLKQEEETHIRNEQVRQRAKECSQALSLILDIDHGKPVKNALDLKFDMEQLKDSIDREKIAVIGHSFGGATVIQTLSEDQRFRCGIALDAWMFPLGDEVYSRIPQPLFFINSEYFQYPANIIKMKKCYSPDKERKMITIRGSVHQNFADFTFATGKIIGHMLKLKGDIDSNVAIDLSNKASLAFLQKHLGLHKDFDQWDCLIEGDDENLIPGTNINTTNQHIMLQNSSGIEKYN
PfM18AAP inh = PfM18AAP enzyme inhibition. inhibition, % at 7.35 µM. 1.2% of 290,000 active. recombinant PfM18AAP, H-Glu-NHMec fluorogenic cleavage. AID 1822;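 active = inhibition above the campaign mean inhibition over all tested compounds plus 3 SD, cut at about 28% in these data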
Pemphigus Ab inh = inhibitors of pemphigus antibody binding to human desmoglein-3 | P32926 | DSG3-coupled beads, scFv-anti-DSG3-GFP binding, flow cytometry; hits give low values | binding (percent of control), % at 10 µM | 0.48% of 310,000 active | AID 588358;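 active = binding more than 3 SD below its plate's average and above zero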;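 also: hits lower antibody fragment binding to DSG3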
PAFAH2 FP inh = PAFAH2 (human) inhibition; AID 492956; recombinant PAFAH2, FP-rhodamine activity probe, fluorescence polarization; inhibition, % at 3.39 µM; 0.99% of 340,000 active;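 active = inhibition above the mean over all tested compounds plus 3 SD, cut at about 30% in these data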;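 also: inhibitors block probe labeling of enzyme so polarization drops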
PAFAH1B2 inh = blocks human PAF acetylhydrolase 1b catalytic subunit 2. P68402. recombinant PAFAH1B2, FP-rhodamine activity probe, fluorescence polarization. inhibition, % at 3.39 µM. 1.2% of 340,000 active. AID 492953;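 active = inhibition above the mean of all tested compounds plus 3 SD, cut at about 24% in these data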
Each line names hits and unclear results; the compound was inactive in the other large screens. Only some compounds are listed: those with a hit (about 3.8% of all), similar ones and a draw of the others.

COc1cc2c(cc1NC(=O)C(C)NCc1ccccc1)oc1ccccc12 (stereo unspecified)	pPAFAH inh 26
COc1cc(/C=N/NC(=O)c2cc(-c3ccccc3)sc2N)cc(OC)c1OC	pPAFAH inh 25.9 (no result: PAFAH1B3 inh, Pemphigus Ab inh, PAFAH2 FP inh, PAFAH1B2 inh)
N/C(=N\OC(=O)CCC1CCCCC1)c1ccc([N+](=O)[O-])cc1	PAFAH1B2 inh 25
O=C(O)c1ccccc1NS(=O)(=O)c1ccc(N/N=C/c2ccc(O)c(O)c2)c([N+](=O)[O-])c1	PAFAH1B3 inh 58.2, PAFAH2 FP inh 72.2, PAFAH1B2 inh 58.9 (no result: pPAFAH inh, PfM18AAP inh)
Cc1cccc(/C=C2/Sc3ccc(C(=O)NCCCN4CCOCC4)cc3NC2=O)c1	pPAFAH inh 26
Cn1c(CCNC(=O)c2ccco2)nc2cc(NS(=O)(=O)c3ccc(Cl)cc3)ccc21	PAFAH1B2 inh 24.8
Cn1c(-c2ccco2)n[nH]c1=S	none
COc1ccc(S(=O)(=O)N2CCCC(C(=O)NCC3CCCO3)C2)cc1OC (stereo unspecified)	none
Oc1ccc(-c2c(-c3ccsc3)sc3ccccc23)cc1	pPAFAH inh 29.1
CCOC(=O)/C=C/C(=O)Nc1ccc(S(=O)(=O)Nc2nccs2)cc1	none
Cc1cc(NC(=O)c2cccnc2)ccc1Br	none
Cc1ccc(N2C(=O)/C(=C\c3ccco3)SC2=S)cc1	none
O=C1/C(=C\c2ccco2)SC(=S)N1Cc1ccccc1	pPAFAH inh 25.4
COc1cccc(/C=N/NC(=O)c2ccc(COc3ccc(Cl)cc3Cl)o2)c1	none
Clc1cccc(Nc2nc(N3CCOCC3)nc(N3CCOCC3)n2)c1	Pemphigus Ab inh 47
COC(=O)[C@H](CCSC)NC(=O)Cn1cc(C)c(=O)[nH]c1=O	none (no result: pPAFAH inh, PfM18AAP inh)
COc1cc(OC)cc(-c2c(C#Cc3ccsc3)c3cc(-c4ccc(OC)nc4)ccc3n2C)c1	none (no result: PfM18AAP inh)
CCN(CC(=O)Nc1c(F)cccc1F)C(=O)c1ccc(OC)c(S(=O)(=O)NC2CCCC2)c1	none (no result: PAFAH1B3 inh, pPAFAH inh, PfM18AAP inh, PAFAH2 FP inh, PAFAH1B2 inh)
CN(C)c1ccc(S(=O)(=O)N2CCCCC2)cc1NC(=O)CCNC(=O)c1ccccc1Cl	none (no result: pPAFAH inh, PfM18AAP inh, Pemphigus Ab inh)
O=C(N/C(=C\c1ccco1)C(=O)N1CCCC1)c1ccccc1	PfM18AAP inh 31.5 (no result: Pemphigus Ab inh)
COc1ccc(NC(=O)COC(=O)Cc2ccc(Br)cc2)cc1	pPAFAH inh 29
Cc1ccc(S(=O)(=O)Nc2cc(Cl)ccc2-n2cncn2)cc1	none (no result: PfM18AAP inh)
CCOC(=O)C[n+]1c(C)csc1C	PfM18AAP inh 29.7
Cc1nc(NC(=O)/C=C/c2ccco2)sc1C	Pemphigus Ab inh -3.5
O=C(c1cc2cc(Br)ccc2s1)N1CCOCC1	none (no result: Pemphigus Ab inh)
O=C(N/N=C/c1ccc2cccc(OCc3ccccc3)c2n1)c1ccc(Cl)cc1	none (no result: Pemphigus Ab inh)
O=C(Nc1ccc2c(c1)oc1ccccc12)c1ccncc1	Pemphigus Ab inh -8.2
Cc1ccc(C(=O)C(C)OC(=O)CN2C(=O)NC3(CCCC3)C2=O)cc1 (stereo unspecified)	none (no result: PfM18AAP inh)
CCCN(C(=O)CSc1cc(-c2ccccc2)c2ccc(OC)cc2n1)C1CCS(=O)(=O)C1 (stereo unspecified)	pPAFAH inh 25
COc1ccc(C)cc1S(=O)(=O)N1CCC(C(=O)N2CCN(C)CC2)CC1	none
COc1ccc(CCNC(=O)c2nnc(Cc3ccc(Cl)cc3)o2)cc1OC	pPAFAH inh 28.0
CC(=O)Nc1ccc(N(C(=O)Cn2nnc3ccccc32)C(C(=O)NC2CCCC2)c2ccc(O)c(O)c2)cc1 (stereo unspecified)	PfM18AAP inh 64.6
Cc1ccc(NS(=O)(=O)c2ccc(C(=O)N3CCN(S(=O)(=O)c4ccccc4)CC3)cc2)cc1	none (no result: PfM18AAP inh)
Cn1c(N)c(C(=O)N2CCN(c3ccccc3)CC2)c(=O)n(C)c1=O	none (no result: PAFAH1B3 inh, pPAFAH inh, PfM18AAP inh, PAFAH2 FP inh, PAFAH1B2 inh)
CN(C)C(=O)CSc1ccccc1C(=O)OCC(=O)NC1CC1	none (no result: PfM18AAP inh)
CCOC(=O)N1CCN(C(=O)c2cccc(S(=O)(=O)Nc3ccc(Br)cc3)c2)CC1	pPAFAH inh 32 (no result: PfM18AAP inh)
CCC(OC(=O)c1nsc(Cl)c1Cl)C(=O)NCc1ccco1 (stereo unspecified)	pPAFAH inh 27
Cc1ccc(C(=O)CN2C(=O)C(=O)N(Cc3ccccc3)C2=O)cc1	PAFAH1B2 inh 26.3
Cc1ccc(S(=O)(=O)N(C)c2ccc(C(=O)NC3CCCCC3)cc2)cc1	none (no result: PAFAH1B3 inh, pPAFAH inh, PfM18AAP inh, PAFAH2 FP inh, PAFAH1B2 inh)
CCOC(=O)c1c(N)sc(-c2ccccc2)c1C	pPAFAH inh 34

Bioassay records: PubChem, several laboratories
